# Laboratory results reported in the supplement of paper PMC6555819.
# Test system: PPARg:RXRa 30nM:10nM, anti-RXR (NR concentration 30 nM, RXRa partner concentration 10 nM)
# Assay: PBM binding z-score (relative to random genomic background probes); higher = stronger binding; sequences stand for … in GC…GCGATTGACAGCGTAGAATGAAGG
# Summary of the method: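 Probes were double-stranded and carried 34-nt variable regions with direct-repeat seeds, single-nucleotide variants, half-site ablations and random human genomic background sequences, printed on custom Agilent 4×180K protein-binding microarrays. Arrays were incubated 1 h with ligand-free nuclear receptor dimers in PBS pH 7.4, 2% milk, 0.02% Triton X-100, 1 mM DTT, 0.2 mg/mL BSA and 0.4 mg/ml salmon testes DNA. Antibodies against each partner (one per run) detected binding, and scanned fluorescence was regression-normalized. Binding z-scores use the random background probes as reference.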
row,Sequence,PBM binding z-score
1,GCTGACGGGTCAAAGGTTATAGCATGAATAGAAT,7.21
2,ATCGAAAGGTTGACGAGGTGAGTATACACCGTTT,0.581
3,CCTAATGGGCCATTCAGAGGTCATTGATCATATG,0.458
4,CAAACTAGCTCAAGGTCAAAGTCGGTTTGTGCCA,0.947
5,TAGCCTAGATCAGATCGGGCCAGTATACGCTATA,-0.499
6,CCTAGCAGGTCAGGGTCACTCAAGCATTTCGCTT,1.09
7,TAGCCTAGGTCATGCGAGCCAGTATAGTGTCGGC,0.259
8,CCTACTGGGCCCAAAAGGTCATTGATGCCGATAA,0.593
9,TCTAGTTGGTCAAAGGTCACACATTCGAAATGCG,10.8
10,AGAATGAGGTTAAGAACAGGGAAACAGAATACAT,0.811
11,GATACAGGGTCAAGGCAAGAGTACGCGTATTGAT,2.18
12,CCTTACGGGTCAAGCTTATAGCACGGGTGGTACG,1.87
13,CTACCAAGGTGAACAAGGTCCTTGATTACTATTC,-0.122
14,TCTCGGAGGACACGAAAGGTCAGAGCTCGACATC,2.54
15,TCTATTAGTTGATTACGGCAACCGAAACAGCGGA,3.63
16,ATCGAAAGGTCGGAGGTGAGTATACCCACCCGAA,1.04
17,TGAATGAGGTTAAAGTTCAGGGAACGTGGCGTCG,8.5
18,CCTTACGGGTCACTCCAGTTTATAGCATCGGAGT,1.11
19,ACTAGTAGTTGACTTAGGGCAACCGATACGACGC,-0.0859
20,ACAGACAGGGGAGTGAAGGTAACTCAGCTGGACG,-0.0675

row,Sequence,PBM binding z-score
1,TAGCCTATGTCATGCGGGCCAGTATAGTGTCGGC,-0.612
2,CCTACTGGGCCAAAGGTCATTGTTTCCAATGCTC,10.6
3,CCGACTGGGGCAAGGTTACCTTAACGCACAGCCA,0.821
4,CATACAGGGTCAGATAGGCCAGAGTAGGGACGGC,0.58
5,CCAGACAGGTGAGAAGGGAACTCAGCCTCGATTA,-0.465
6,CTCGAAAGGTCGTGCTCAGTTGAGTATACCAAAC,0.941
7,GGAACGAGGGCATTCGAGTTGATAGAATGGCGAT,0.0506
8,ATCGAAAGGTCGACGAGGTGTGTATACACCGTTT,1.02
9,TCTAGTAGGTTACCAATGGGGCATTCAGCTTTCT,3.2
10,GCTAGCAGGGCATTTGGGTCACTCAATGACGGGC,-0.197
11,ACAGACAAGTGAGTGAAGGTAACTCAGCTGGACG,-0.202
12,TCGTATAGGTAAAAGGTGAAAGTCGGTGTGGTAA,6.31
13,GCTCGGAGGACAAGGTCAGAGCTTTGTCCGTAGA,-0.521
14,CCGAGTAGGTTATGGCGCATTCAGGCAACGGTGA,-0.377
15,CCTACTGGGCCATTCAGACGTCATTGATCATATG,0.0211
16,AGAATGAGGTTACCAAAAATCAGGGAAACGCTTG,0.857
17,CCTCGGAGGACAGAAGTTCAGAGCTGTCCGCTTT,-1.24
18,GCTTGTAGATCAAGGTTAAGATAGACTAAGCTAA,0.465
19,CAAACTAGGTCAAGAGGTCAAAGTACGCTTCCCG,7.25
20,ATCGAAATGTCGACGAGGTGAGTATACACCGTTT,0.151
